Assay results: ChEMBL document CHEMBL3433997, “St. Jude Leishmania screening dataset” (2016)

Target: Solute carrier family 2, facilitated glucose transporter member 1 (Homo sapiens) (UniProt P11166)
Test: ST_JUDE_LEISH: Cytotoxicity at 2uM final concentration against transgenic Leishmania Mexicana promastigotes LmGLUT1 that are glucose transport deficient and complemented with the human glucose transporter GLUT1. Activity is measured by DNA content using SYBR green in vitro
Assay type: functional

Chain of Solute carrier family 2, facilitated glucose transporter member 1 (Homo sapiens) (P11166 whole entry): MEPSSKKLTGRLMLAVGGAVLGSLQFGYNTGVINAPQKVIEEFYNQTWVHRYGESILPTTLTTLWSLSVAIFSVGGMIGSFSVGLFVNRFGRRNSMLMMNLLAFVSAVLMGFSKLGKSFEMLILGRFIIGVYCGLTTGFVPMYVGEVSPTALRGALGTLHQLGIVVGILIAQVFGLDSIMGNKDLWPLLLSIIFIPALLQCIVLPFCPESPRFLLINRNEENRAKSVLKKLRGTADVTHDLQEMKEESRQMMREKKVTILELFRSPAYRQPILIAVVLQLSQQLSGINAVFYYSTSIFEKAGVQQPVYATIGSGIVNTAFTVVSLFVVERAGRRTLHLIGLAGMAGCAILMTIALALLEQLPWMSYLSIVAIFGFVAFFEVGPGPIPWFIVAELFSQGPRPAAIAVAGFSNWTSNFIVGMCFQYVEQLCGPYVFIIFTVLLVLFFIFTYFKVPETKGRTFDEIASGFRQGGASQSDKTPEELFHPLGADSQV

| Structure (SMILES) | inhibition [%] |
| --- | --- |
| O=C(Nc1ccc(N2CCCN(Cc3cccc(F)c3)CC2)cc1)c1ccccc1 | 0.26 |
| CC(O)C1CCCCN1C(=O)c1cccc(-c2ccc(-c3nc4cc(C(F)(F)F)ccc4[nH]3)cc2)c1 (configuration not stated) | 0.8 |
| Cc1ccc(S(=O)(=O)Nc2ccc(Nc3nccc(Nc4cccc5[nH]ncc45)n3)cc2)cc1 | 1.77 |
| Cc1cccc(-c2ccc(NC(=O)Nc3ccc4nccc(N5CCN(C)CC5)c4c3)cc2C)n1 | 8.09 |
| COc1ccc(Cn2c(Nc3cccc(C(F)(F)F)c3)nc3cc(C(=O)NCCCN(C)C)ccc32)cc1Cl | 0.66 |
| O=c1cc(NCCCNC(c2ccccc2)c2ccc(Cl)c(Cl)c2)[nH]c2ccccc12 (configuration not stated) | -1.95 |
| CCOc1cc(C(=O)NC2CC(C)(C)NC(C)(C)C2)ccc1-c1cc2cc(Cl)c(Cl)cc2[nH]1 | -1.95 |
